Calls of active or inactive are those of the source. Rule for the calls: active = hit-call score of the fitted dose curve at least 0.9, where 1 is the maximum; inactive = score below 0.9.

Chain of Bile acid receptor (Homo sapiens) (Q96RI1 whole entry, looked up): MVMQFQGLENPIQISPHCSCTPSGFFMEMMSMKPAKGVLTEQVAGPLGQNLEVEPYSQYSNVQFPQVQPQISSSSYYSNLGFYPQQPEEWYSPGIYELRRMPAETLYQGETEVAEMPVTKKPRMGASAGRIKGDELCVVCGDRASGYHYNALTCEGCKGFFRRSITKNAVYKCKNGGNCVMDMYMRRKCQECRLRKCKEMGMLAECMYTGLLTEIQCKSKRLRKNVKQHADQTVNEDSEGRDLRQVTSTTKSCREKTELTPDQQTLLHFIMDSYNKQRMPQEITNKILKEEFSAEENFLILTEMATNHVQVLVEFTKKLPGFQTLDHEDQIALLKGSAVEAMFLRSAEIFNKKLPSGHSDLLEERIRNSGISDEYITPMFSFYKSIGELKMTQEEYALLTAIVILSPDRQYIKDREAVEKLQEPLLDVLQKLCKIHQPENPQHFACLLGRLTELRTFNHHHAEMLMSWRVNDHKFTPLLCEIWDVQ

For this assay, the target named is Bile acid receptor (Homo sapiens) (UniProt Q96RI1). Nature of the assay: ATG_IR1_CIS: Attagene CIS-FACTORIAL HepG2 Assay for human Nuclear Receptor Subfamily 1 Group H Member 4 (NR1H4), IR1 submotif (AID 2282946). Conditions: IR1 reporter transcription, actives raise or lower the signal. As for the experimental part:
ATG_CIS is a cell-based, multiplexed-readout assay that uses HepG2, a human liver cell line, with measurements taken at 24 hours after chemical dosing in a 24-well plate.ATG_IR1_CIS is one of 52 assay component(s) measured or calculated from the ATG_CIS assay. It is designed to make measurements of mRNA induction, a form of inducible reporter, as detected with fluorescence intensity signals by Reverse transcription polymerase chain reaction (RT-PCR) and Capillary electrophoresis technology.Data from the assay component ATG_IR1_CIS was analyzed into 1 assay endpoint. This assay endpoint, ATG_IR1_CIS, was analyzed with bidirectional fitting relative to DMSO as the negative control and baseline of activity. Using a type of inducible reporter, measures of mRNA for gain or loss-of-signal activity can be used to understand the reporter gene at the transcription factor-level as they relate to the gene NR1H4. Furthermore, this assay endpoint can be referred to as a primary readout, because this assay has produced multiple assay endpoints where this one serves a reporter gene function. To generalize the intended target to other relatable targets, this assay endpoint is annotated to the nuclear receptor intended target family, where the subfamily is non-steroidal.
Human liver HepG2 cells are transiently transfected with multiple reporter transcription units (MRTUs) in 6-well plates using FuGene 6 reagent (Roche; 3 ml FuGene/1 mg DNA). The MRTU constructs are regulated by a cis-regulating element (promoter). […] A major difference between the CIS and TRANS system is that in CIS activities of endogenous TFs are measured, whereas the TRANS assay evaluates changes in activities of exogenous, chimeric NR-Gal4 proteins. […] At the end of 24 hour incubation, total RNA was isolated using TriZol reagent (Invitrogen). The isolated RNA is then reverse-transcribed using oligo(dT) primer and Mo-MLV reverse transcriptase (Invitrogen) with DNAse I (Ambion) treatment for 30 min. The one-tenth of the produced cDNA was amplified by PCR using Taq DNA polymerase (Invitrogen) and two reporter sequence-specific primers. The PCR products were fluorescently labeled by primer extension with 6-arboxyfluorescein (6-FAM) 5'-labeled reporter sequence-specific primer (2 min at 95 C, 20 s at 68 C and 10 min at 72 C) and these products were digested with 5U of HpaI (New England Biolabs) for 2h at 37 C. The fragments were purified using Qiaquick PCR columns (Qiagen), analyzed on an ABI 3130xL genetic analyzer (Applied Biosystems) with peak positions identified by using a set of X-rhodamine (ROX)-labeled MapMarker1000 molecular weight standards (BioVentures). The raw capillary electrophoresis data was processed using Attagraph software (Attagene).
On to `O=C1NC(=O)C2CC=CCC12` (stereo not given), for which the compound was called inactive. On to `Cc1ccccc1S(N)(=O)=O`, for which the compound was called inactive. On the same count and under the same terms, next, `CCCCCC1CCCC(=O)O1` (stereo not given): “inactive”; `Clc1ccccn1`: “inactive”; `CC/C=C\CCO`: “inactive”. The term AC50 denotes the concentration giving half of the maximal activity seen. Take `c1cc(N(CC2CO2)CC2CO2)ccc1Cc1ccc(N(CC2CO2)CC2CO2)cc1` (stereo not given): the concentration at half-maximal activity (AC50) was 27.6 µM (active).

In the case of `NC(N)=Nc1nc(CSCCC(N)=NS(N)(=O)=O)cs1`, the compound was called inactive. Regarding `O=C(CC(C(=O)OC1CCCCC1)S(=O)(=O)O)OC1CCCCC1` (stereo not given), the compound was called inactive. Take `C=C(C)C(=O)OCC1CCCO1` (stereo not given): the compound was called inactive. Turning to `O=C1NC(=O)[C@@H]2CC=CC[C@H]12`, the outcome was inactive. Turning to `[O-][n+]1ccc(Cl)cc1`, the call was inactive.

On to `CCOc1ccc2c(c1)C(C)CC(C)(C)N2` (stereo not given), for which the compound was called inactive. `NC(=O)c1ccc([N+](=O)[O-])cc1Cl`: the call was inactive. Still for that read-out and setting: to `CCC(=O)OCc1ccc(OC)cc1` belongs “inactive”. For `CCCCCCCCCCCCCCCCCC[N+](C)(C)C`, the AC50 is 45.2 µM (active). For the compound `CCCCCCCCCC/C=C/C1CC(=O)OC1=O` (stereo not given), the compound was called inactive.

Turning to `CN1CCCC1`, the result was inactive. The same measure, in the same setting: next, `Oc1ccc(Oc2ccccc2)cc1`: “inactive”; `c1ccc(CNc2ncnc3nc[nH]c23)cc1`: “inactive”. Turning to `CC(C)(C)NC(=O)[C@@H]1CN(Cc2cccnc2)CCN1C[C@@H](O)C[C@@H](Cc1ccccc1)C(=O)N[C@H]1c2ccccc2C[C@H]1O`, the compound was called inactive. The same measure, in the same setting: next, `CCCCNC(N)=O`: “inactive”. As to `COC(=O)[C@]1(C)CCC[C@@]2(C)[C@H]1CC=C1C=C(C(C)C)CC[C@@H]12`, the half-maximal activity concentration (AC50) is 6.77 µM (active). On to `O=C(O)Cc1c[nH]c2ccccc12`, for which the result was inactive. On the same count and under the same terms, next, `C=CC(C)(CCC=C(C)C)OC(=O)c1ccccc1` (stereo not given): “inactive”. Turning to `Oc1ccc(Cl)cc1C1CCCC1`, the concentration at half-maximal activity (AC50) was 57.8 µM (active).

`CCCCOC(=O)COc1ccc(Cl)cc1Cl`: the AC50 is 24.4 µM (active).

With `CC(C)CC(=O)CC(C)CC(C)C` (stereo not given), the call was inactive. The same measure, in the same setting: next, `CC(=O)OC(C)(C)Cc1ccccc1`: “inactive”; `Cc1cc2nc3c(=O)[nH]c(=O)nc-3n(C[C@H](O)[C@H](O)[C@H](O)CO)c2cc1C`: “inactive”. Still for that read-out and setting: next, `O=C(OCc1ccccc1)c1ccccc1`: “inactive”.

On to `O=[N+]([O-])c1ccc2nc[nH]c2c1`, for which the result was inactive.

For `COC(=O)CCSCCC(=O)OC`, the call was inactive. On the same count and under the same terms, to `CNC[C@H](O)[C@@H](O)[C@H](O)[C@H](O)CO` belongs “inactive”; to `O=C(Oc1ccccc1)c1ccccc1`, “inactive”; to `CC1=CCCC(C)(C)C12CCC(C)O2` (stereo not given), “inactive”. The same measure, in the same setting: next, `Sc1nc2ccccc2s1`: “inactive”; `CCO[Si](CCCN)(OCC)OCC`: “inactive”. For the compound `CCOC(=O)CC(=O)OCC`, the outcome was inactive. Same read-out and setting: to `Cc1cc(-n2nc3ccc(Cl)cc3n2)c(O)c(C(C)(C)C)c1` belongs “inactive”. On the same count and under the same terms, to `NC(=O)c1ccc(N)cc1` belongs “inactive”.

(Values after PubChem BioAssay (EPA / NIEHS).)
